Bioassay records (PubChem)
Sampled rows, rich in hits. Any-hit rate of the full collection: about 1.8%.
CIT2 TOR yeast – modulators of CIT2-GFP expression in yeast, primary screen, S. cerevisiae, GFP fusion, multiplex flow cytometry, MLPCN library; S. cerevisiae CIT2-GFP strain, 3 h; 100 means same as DMSO wells; AID 2029, 2009; GFP response vs DMSO, % at 10 µM; actives 0.065% (n = 320,000);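 active means GFP response relative to DMSO above a set limit, near the screen mean plus 3 SD, cut at about 150% in these data; inconclusive means Fewer than 70 cells measured for a yeast strain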;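 further: ratio of well median GFP fluorescence to mean of DMSO wells on the plate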
AGP1 TOR yeast – modulators of AGP1-GFP expression in yeast TOR pathway, primary screen, cell-based, multiplex flow cytometry, S. cerevisiae, MLPCN library; 3 h; GFP as percent of DMSO wells; GFP response vs DMSO, % at 10 µM; actives 0.02% (n = 320,000); AID 2066, 2009;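 active means GFP response relative to DMSO above a set limit, near screen average plus 3 SD, cut at about 150% in these data; inconclusive means fewer than 70 cells counted for the yeast strain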;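 further: median GFP channel fluorescence of the gated AGP1 strain per well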
RPL19A-GFP yeast – RPL19A-GFP expression modulators in yeast, primary screen, cell-based, S. cerevisiae, multiplex flow cytometry, MLPCN | S. cerevisiae RPL19A-GFP strain, 3 h; active compounds read low | percent response vs DMSO, % at 10 µM | AID 2025, 2009 | actives 0.3% (n = 330,000);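 active means percent response vs DMSO below 50%; inconclusive means fewer than 70 events counted for the yeast strain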;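 further: median channel GFP fluorescence of the barcoded RPL19A-GFP strain; ratio of sample median GFP to plate DMSO average so 100% = DMSO; lower means less RPL19A-GFP as with rapamycin TOR inhibition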
Myeloid diff MLP – induction of myeloid progenitor differentiation, primary screen, cell-based, flow cytometry, MLPCN library; calls only at 10 µM; actives 1% (n = 360,000); ER-HoxA9 myeloid progenitors, lysozyme-GFP differentiation;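 active means normalized GFP-positive differentiation at or above the plate's own cutoff, the solvent-only control mean plus 3 SD; inconclusive means no clear call, values can overlap the other calls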;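 further: cells exposed to compound for four days before flow analysis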
LAP4-GFP MLPCN – modulators of LAP4-GFP expression in yeast, primary screen, S. cerevisiae, multiplex flow cytometry, MLPCN library | GFP response vs DMSO, % at 10 µM | actives 0.34% (n = 320,000) | 3 h; median GFP as percent of DMSO wells | AID 2023, 2009;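 active means GFP response vs DMSO above a set limit, about the screen mean plus 3 SD, cut at about 150% in these data; inconclusive means under 70 cell events counted for the yeast strain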
MEP2 TOR yeast – modulators of MEP2-GFP levels in yeast, primary screen, S. cerevisiae, multiplex flow cytometry, MLPCN library | S. cerevisiae MEP2-GFP strain, 3 h; 100% = DMSO control level | GFP response vs DMSO, % at 10 µM | actives 0.51% (n = 330,000);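 active means GFP response versus DMSO above a set limit, roughly screen mean plus 3 SD, cut at about 180% in these data; inconclusive means fewer than 70 cells counted for a yeast strain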;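 further: median GFP fluorescence of the barcode-gated MEP2-GFP cells per well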
LAP4-GFP pick2 – LAP4-GFP expression modulators in yeast, confirmation, cell-based, second cherry pick, flow cytometry. S. cerevisiae LAP4-GFP strain, 3 h. GFP response vs DMSO, % at 10 µM. shares compounds with LAP4-GFP MLPCN. actives 20% (n = 590);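 active means GFP signal as percent of the solvent control above about 150%, meaning raised reporter expression, limit read from the data; inconclusive means fewer than 70 cells counted in the well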;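 further: ratio of well median GFP fluorescence to plate DMSO mean so 100% = DMSO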
MEP2-GFP pick2 – modulators of MEP2-GFP levels in yeast, confirmation, S. cerevisiae, flow cytometry GFP, second cherry picks. shares compounds with LAP4-GFP MLPCN. S. cerevisiae MEP2-GFP strain, 3 h. GFP response vs DMSO, % at 10 µM. actives 10% (n = 590). AID 2622, 2010;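 active means GFP signal above 150% of the solvent control wells, that is a rise of more than half; inconclusive means fewer than 70 yeast cells counted in the well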;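 further: median channel GFP fluorescence of all gated yeast cells per well; ratio of median GFP to plate DMSO average so 100% = DMSO level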
RPL19A-GFP pick2 – RPL19A-GFP modulators in TOR pathway yeast, confirmation, cell-based, S. cerevisiae, flow cytometry, second cherry pick. shares compounds with LAP4-GFP MLPCN. S. cerevisiae RPL19A-GFP strain, 3 h; active compounds read low; 100% means same as DMSO wells. GFP response vs DMSO, % at 10 µM. actives 3% (n = 590);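 active means under 65% GFP response relative to DMSO; inconclusive means yeast strain with under 70 measured events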;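 further: median GFP channel fluorescence per well over the all cells gate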
CIT2-GFP pick2 – modulators of CIT2-GFP expression in yeast, confirmation, flow cytometry, second cherry pick, single plex; shares compounds with LAP4-GFP MLPCN; S. cerevisiae CIT2-GFP strain, 3 h; DMSO control wells read 100%; GFP response vs DMSO, % at 10 µM; actives 8% (n = 590); AID 2624, 2010;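 active means GFP response vs DMSO above about 150%, limit read from the data; inconclusive means fewer than 70 events counted for a yeast strain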;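 further: median green fluorescence per well over all gated yeast cells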
AGP1 GFP CP2 – AGP1-GFP expression modulators, hit retest, confirmation, cell-based, flow cytometry, S. cerevisiae, cherry pick set 2. S. cerevisiae AGP1-GFP strain, 3 h. percent response vs DMSO, % at 10 µM. AID 2643, 2010. 590 tested, under 10 active. shares compounds with LAP4-GFP MLPCN;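 active means over 150 percent of DMSO response; inconclusive means yeast strain measured with under 70 events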;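 further: median GFP channel fluorescence over all cells without mother daughter split; sample median GFP divided by mean DMSO control so 100% equals DMSO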
Yeast autofluor – compound autofluorescence in yeast s288c, dose response, artefact control for yeast TOR pathway GFP screen, s288c strain; shares compounds with LAP4-GFP MLPCN; S. cerevisiae s288c, 520 nm autofluorescence, flow cytometry, 3 h; active compounds read high; zero means same as solvent-only cells; fluorescence change (kMESF span) at 33 µM; 610 tested, under 10 active; AID 2757, 2010;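 active means fluorescence span over the dose series, or activity score, above about 33, limit read from the data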
Yeast autofl DR – autofluorescence of compounds in yeast s288c, dose response, artefact control for yeast TOR pathway GFP screen, primary hits, KU SAR, s288c parental; fluorescence change (span) at 33 µM; 110 tested, under 10 active; shares compounds with LAP4-GFP MLPCN; S. cerevisiae s288c parental, compound autofluorescence, flow cytometry, 3 h;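 active means fluorescence change span, or the activity score built from it, above 25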
TORC1 bypass gr – wild-type yeast growth inhibition sparing TORC1 bypass cells, mechanism study for yeast TOR pathway GFP screen, BY4741 wild type, TORC1 bypass strain; shares compounds with LAP4-GFP MLPCN; S. cerevisiae BY4741 spot growth rating, 48-72 h; active compounds read low; growth rating (0-3) at 30 µM; 120 tested, under 10 active; AID 504456, 2011;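 active means growth rating at most 1 for wild type yeast while the TORC1 bypass strain still grows fully, rated 3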
* marks the source's active call; other numbers are inactive results.

How did O=C1C(Cl)=C(NCCc2ccccc2)C(=O)N1CCc1ccccc1 do in these assays?
CIT2 TOR yeast: 82; AGP1 TOR yeast: 91; RPL19A-GFP yeast: 91; Myeloid diff MLP: inactive; LAP4-GFP MLPCN: 96; MEP2 TOR yeast: 90; Yeast autofluor: 0.1

How did Brc1ccc(Oc2nsnc2N2CCOCC2)cc1 do in these assays?
CIT2 TOR yeast: 82; AGP1 TOR yeast: 27; RPL19A-GFP yeast: 100; LAP4-GFP MLPCN: 95; MEP2 TOR yeast: 180*; LAP4-GFP pick2: 96; MEP2-GFP pick2: 103; RPL19A-GFP pick2: 102; CIT2-GFP pick2: 104; AGP1 GFP CP2: 97

What do the screens show for `COc1cccc(CNc2nc(NCc3ccccc3)nc3ccsc23)c1`?
Myeloid diff MLP: inactive

What do the screens show for `Cc1ccc2nc(Cl)c3nnnn3c2c1`?
CIT2 TOR yeast: 66; AGP1 TOR yeast: 85; RPL19A-GFP yeast: 56; Myeloid diff MLP: inconclusive; LAP4-GFP MLPCN: 298*; MEP2 TOR yeast: 98; Yeast autofluor: 3.1; Yeast autofl DR: 1.1; TORC1 bypass gr: 0

Results for COc1ccc(NC(=O)CC(C)=O)c(OC)c1 ?
Myeloid diff MLP: inactive; LAP4-GFP pick2: 100; MEP2-GFP pick2: 93; RPL19A-GFP pick2: 101; CIT2-GFP pick2: 104; AGP1 GFP CP2: 98

What do the screens show for `CC(C)N(NC(=O)c1cccc2ccccc12)C(C)C`?
CIT2 TOR yeast: 95; AGP1 TOR yeast: 96; RPL19A-GFP yeast: 88; Myeloid diff MLP: inactive; LAP4-GFP MLPCN: 98; MEP2 TOR yeast: 95

What do the screens show for `Cc1nn(-c2ccccc2C(F)(F)F)c(=O)c2noc(C)c12`?
CIT2 TOR yeast: 124; AGP1 TOR yeast: 119; RPL19A-GFP yeast: 99; Myeloid diff MLP: inactive; LAP4-GFP MLPCN: 119; MEP2 TOR yeast: 91

What do the screens show for `COCCCNC(=O)C(=O)NCC1CCCN1S(=O)(=O)c1cccs1` (stereo unspecified)?
CIT2 TOR yeast: 67; AGP1 TOR yeast: 100; RPL19A-GFP yeast: 77; Myeloid diff MLP: inactive; LAP4-GFP MLPCN: 205*; MEP2 TOR yeast: 106; LAP4-GFP pick2: 101; MEP2-GFP pick2: 103; RPL19A-GFP pick2: 101; CIT2-GFP pick2: 101; AGP1 GFP CP2: 99

Results for CN(CC(=O)NCCCn1ccnc1)S(=O)(=O)c1ccc(Cl)cc1 ?
CIT2 TOR yeast: 103; AGP1 TOR yeast: 103; RPL19A-GFP yeast: 105; Myeloid diff MLP: inactive; LAP4-GFP MLPCN: 106; MEP2 TOR yeast: 103

Results for C(=NN=Cc1c[nH]c2ccccc12)c1c[nH]c2ccccc12 ?
Myeloid diff MLP: inactive

Results for CN(C)c1oc(/C=C/c2cccs2)nc1S(=O)(=O)c1ccccc1 ?
CIT2 TOR yeast: 83; AGP1 TOR yeast: 13; RPL19A-GFP yeast: 53; Myeloid diff MLP: inactive; LAP4-GFP MLPCN: 71; MEP2 TOR yeast: 95; LAP4-GFP pick2: 99; MEP2-GFP pick2: 97; RPL19A-GFP pick2: 97; CIT2-GFP pick2: 95; AGP1 GFP CP2: 95

What do the screens show for `CCC(C)/C(C)=N/NC(=O)c1ccc(COc2ccc(Cl)c(C)c2)cc1` (stereo unspecified)?
CIT2 TOR yeast: 64; AGP1 TOR yeast: 99; RPL19A-GFP yeast: 85; Myeloid diff MLP: active; LAP4-GFP MLPCN: 206*; MEP2 TOR yeast: 135; LAP4-GFP pick2: 142; MEP2-GFP pick2: 175*; RPL19A-GFP pick2: 107; CIT2-GFP pick2: 127; AGP1 GFP CP2: 115; Yeast autofluor: 1.9

Results for COc1cc(-c2cc3nc(NCCc4ccncc4)ccn3n2)cc(OC)c1OC ?
Myeloid diff MLP: inactive

Results for C=Cn1cc(CNC[C@H]2O[C@@H](n3cc(C)c(=O)[nH]c3=O)C[C@@H]2O)c(C)n1 ?
Myeloid diff MLP: inactive
